Screens as filed in PubChem.
SW480 rerep – DNA re-replication induction in SW480 cells; Potency, µM (highest dose often 46.1 µM), inactives show at the top dose re-replication activation, most hits filed as activators; SW480 DNA re-replication, Hoechst DNA content imaging, 48 h; AID 624297; 340,000 compounds, 1.8% hits; note: potency is the fitted concentration of half-maximal effect; % of control where 0% means no effect; nearly all actives have a fitted effect of over 55% in size
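Readout is total intensity of Hoechst-stained nuclei, excited at 405 nm and collected at 500-530 nm. Compound treatment lasted 48 hr at 37 C in 5% CO2 before staining.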
IL1B secr inh – inflammasome signaling inhibition, IL-1 beta readout. THP-1 LPS/ATP IL-1B secretion, AlphaLISA, 16 h; stronger effect = lower value. activity change, % at 57.5 µM. 360,000 compounds, 4.7% hits; in the data active = activity change below about -50%; inconclusive = mostly about -30% to -49%; note: % is set by controls: 0 for no effect and ±100 for the full control effect
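THP-1 cells pretreated 1 hr with compounds (up to 57.5 uM final), then stimulated with LPS (250 ng/mL final) plus ATP (1.25 mM final); secreted IL-1B measured by AlphaLISA after 16 hr, decreased signal indicating inhibition.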
Giardia kill – kills Giardia lamblia | Giardia lamblia trophozoite viability | activity change, % at 7.66 µM, hits read low | 340,000 compounds, 0.15% hits | AID 540267; in the data active = activity change below about -80%; inconclusive = between about -30% and that limit;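 note: parasites exposed to compound for two days anaerobically before the ATP read; % is set by controls: 0 for no effect and ±100 for the full control effect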
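Each well holds 100 Giardia trophozoites and compound. After two days (48 hrs) at 37 deg C in anaerobic conditions, ATP is quantified by luminescence.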
Vif-A3F inh – blocks the Vif interaction with APOBEC3F; HeLa A3F-eYFP + Vif (tagged APOBEC3F with the HIV-1 protein that degrades it), YFP fluorescence increase; AID 602313; Potency, µM (doses to about 46.1 µM), without a hit: top-dose activity, negative = active; 390,000 compounds, 0.2% hits; note: potency is the fitted concentration of half-maximal effect; % of control where 0% means no effect; nearly all actives have a fitted effect of over 65% in size
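HeLa cells stably expressing A3F-eYFP plus Vif, plated and incubated overnight at 37 deg C, then exposed to compounds overnight at 37 deg C. Blocked degradation read as raised yellow fluorescence (Ex 488/Em 500-530).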
MCF10A rereplic – induces DNA re-replication in MCF 10a normal breast cells. 350,000 compounds, 2.9% hits. AID 624296. Potency, µM (titrated, usually from 46.1 µM), without a hit: top-dose activity, positive = re-replication, hits mostly activators. MCF 10A DNA re-replication, Hoechst nuclear intensity, 48 h; note: potency is the fitted concentration of half-maximal effect; % of control where 0% means no effect; nearly all actives have a fitted effect of over 50% in size
Vif-A3G inh – inhibitors of Vif-APOBEC3G interaction; Potency, µM (top dose mostly 46.1 µM), for the others: top-dose activity, negative = active, actives largely listed as inhibitors; Q9HC16; HeLa A3G-eYFP + Vif (tagged APOBEC3G with the HIV-1 protein that degrades it), YFP fluorescence, overnight; AID 602310; 410,000 compounds, 0.076% hits; note: potency is the fitted concentration of half-maximal effect; % is set by controls: 0 for no effect and ±100 for the full control effect; nearly all actives have a fitted effect of over 60% in size
Target sequence (Q9HC16 whole entry, looked up): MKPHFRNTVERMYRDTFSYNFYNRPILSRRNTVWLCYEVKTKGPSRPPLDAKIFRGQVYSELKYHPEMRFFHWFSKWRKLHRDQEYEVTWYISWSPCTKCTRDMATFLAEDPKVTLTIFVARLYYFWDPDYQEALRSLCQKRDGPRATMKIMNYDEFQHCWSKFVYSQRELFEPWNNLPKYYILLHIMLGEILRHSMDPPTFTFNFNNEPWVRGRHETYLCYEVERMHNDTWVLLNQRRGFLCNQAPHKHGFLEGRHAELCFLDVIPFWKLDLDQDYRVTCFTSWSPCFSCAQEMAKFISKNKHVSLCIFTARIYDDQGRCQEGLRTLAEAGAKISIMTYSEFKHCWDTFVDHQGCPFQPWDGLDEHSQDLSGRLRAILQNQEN
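HeLa cells stably expressing Vif and C-terminally eYFP-tagged A3G, seeded overnight at 37 deg C, then exposed to compound by pintool overnight at 37 deg C. Rise in yellow fluorescence (Ex 488/Em 500-530, Acumen) marks blocked Vif-driven A3G degradation.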
Numbers without * were called inactive; ? = inconclusive; / = no result shown; [ ] = dose if it differs, or a comment. Only some compounds are listed: those with a hit (about 6.9% of all), similar ones and a draw of the others. Unless noted, calls come from the whole dose curve; as a rule, active = well fitted curve in the direction sought with a large enough effect; inconclusive = small, poorly fitted or top-dose-only effect, or another doubt; inactive = no such curve, though single readings can be large; an effect the other way counts as inactive or inconclusive.

SMILES	SW480 rerep	IL1B secr inh	Giardia kill	Vif-A3F inh	MCF10A rereplic	Vif-A3G inh
O=C(c1ccncc1)N(Cc1ccccc1)Cc1nc2ccccc2c(=O)[nH]1	1%	15	12	3%	0%	0%
COc1cccc(-c2cc(C(=O)NCCc3ccc(C)cc3)[nH]n2)c1	/	/	/	0%	/	1%
CCN(CC)Cc1nc2c(c(=O)[nH]1)C1(CCCCC1)Cc1ccccc1-2	?	-16	3	-8%	5.8µM*	1%
CCOC(=O)c1ccc2c(c1)n(CC)c(/C=C/Nc1ccccc1)[n+]2CC	66%	0	-5	-11%	-6%	0%
Cc1ccc(C)c(S(=O)(=O)NCCCc2ccccc2)c1	-3%	-57*	-12	-18%	6%	-4%
COc1ccc(-c2cc(C(=O)OCC(=O)N3CCOCC3)c3ccccc3n2)cc1	20%	-54*	-7	-1%	16µM*	1%
CCOC(=O)c1ccc(/C=C2/C=C(c3ccccc3)N(c3ccc(Cl)c(C(=O)O)c3)C2=O)cc1	10%	-84*	-14	13µM*	21µM*	?
N#CC1C=Cc2c(ccc3ccccc23)N1C(=O)c1ccccc1 (centres undefined)	3.7µM*	-66*	?	-7%	1.5µM*	?
Cc1nn(Cc2ccccc2)c(C)c1NC(=O)c1ccc([N+](=O)[O-])cc1[N+](=O)[O-]	16µM*	25	8	3%	-41%	-7%
Cc1ccc(S(=O)(=O)Nc2ccccc2C(=O)Nc2nc(-c3ccc(F)cc3)cs2)cc1	?	-26	-20	6%	5.8µM*	-7%
CCc1cc2c(=O)nc3n(c2s1)Cc1ccccc1/C3=C(/O)c1ccccc1Cl	9%	-16	14	-17%	6.5µM*	-1%
Cc1cc(C)c(C)c(S(=O)(=O)ON2C(=O)c3ccccc3C2=O)c1C	21µM*	-119*	9	-12%	7.3µM*	-19%
O=c1[nH]c2ccccc2cc1CN(Cc1cccnc1)S(=O)(=O)c1ccc(Cl)cc1	-3%	-61*	-16	0%	28%	1%
Cc1ccc2oc(=O)c3cc(C(=O)NCCCN4CCN(C)CC4)sc3c2c1	-4%	-12	2	3%	18%	-2%
COc1ccc(NC(=O)c2sc3nc(C(F)(F)F)cc(C)c3c2N)cc1OC	/	/	/	5.6µM*	/	-14%
N#Cc1c(C(F)(F)F)cc(-c2ccccc2Cl)[nH]c1=O	7%	25	16	4%	15µM*	-1%
FC(F)OC(Cl)C(F)(F)F (centres undefined)	2%	/	/	/	-2%	/
Cc1ccc(C(=O)c2cn[nH]c2-c2cc(Cl)ccc2O)cc1	18%	25	-1	9%	?	-4%
O=Cc1cn(-c2ccccc2)nc1-c1ccc2c(c1)OCCO2	?	?	0	-9%	16%	3%
CCc1ccc(OCc2n[nH]c(=S)n2C(C)CCCC(C)C)cc1 (centres undefined)	-3%	-9	3	4%	13µM*	-7%
O=C(c1ccccc1)N1CCN(CCc2ccccn2)CC1	-23%	-2	-12	9%	-13%	-1%
CCCCCn1c(=O)[nH]c2cc(C(=O)NCc3ccc(C)cc3)ccc2c1=O	/	/	/	-9%	/	-5%
CCOc1ccc(CN(C(=O)c2ccccn2)c2ccc(OC)c(Cl)c2)cc1	?	11	-15	3%	23µM*	?
Cc1nc2c(-c3ccccc3)cnn2c(N)c1-c1ccccc1	22%	-78*	-29	11%	?	-6%
Cc1ccccc1CN1C(=O)c2ccccc2Sc2ccc(C(=O)NC3CCCC3)cc21	/	/	/	-8%	/	0%
SMILES	SW480 rerep	IL1B secr inh	Giardia kill	Vif-A3F inh	MCF10A rereplic	Vif-A3G inh
Cc1nn(C)cc1C1C(C#N)=C(N)N(c2ccc(F)c([N+](=O)[O-])c2)C2=C1C(=O)CCC2 (centres undefined)	-265%	-66*	4	-6%	13%	0%
CNC(=O)c1c(NC(=O)c2ccc(S(=O)(=O)N(C)c3ccccc3)cc2)sc2c1CCN(C(C)C)C2	?	43	31	7.1µM*	15µM*	?
Cc1ccc(-c2ccc(/C=C3\C(=O)ON=C3c3ccccc3)o2)c([N+](=O)[O-])c1	?	-107*	0	-9%	?	-12%
Cc1ccc2c(c1)N(C(=O)N1CCC(C(=O)NC3CCCCCC3)CC1)CC(C)O2 (centres undefined)	/	/	/	8%	/	4%
O=[N+]([O-])c1ccccc1/C=C/c1ccc2ccccc2n1	14%	-79*	1	-1%	?	-14%
Cc1cccc(S(=O)(=O)c2c(N)n(/N=C/c3ccco3)c3nc4ccccc4nc23)c1	25%	?	-8	-21%	?	-11%
CCC(=O)N1CCN(c2ccc(NC(=O)c3ccc(Br)o3)cc2)CC1	21µM*	-56*	9	-3%	3%	2%
CCCCNc1nc2sc3c(c2c(=O)n1-c1cccc(Cl)c1)CCN(C)C3	-4%	-24	19	-6%	?	-1%
COc1cccc(/C=N\n2c(C)nnc2C)c1OC	-3%	-13	0	-2%	1%	4%
CCOC(=O)c1cccc(NC(=O)CN2C(=O)c3ccccc3Sc3ncccc32)c1	/	/	/	-3%	/	-8%
NC(=O)CSc1ncnc2c1nnn2Cc1ccc(F)cc1	-4%	-96*	9	1%	?	-7%
Cc1cc2nnc(SCc3ccc(F)cc3)n2c2ccccc12	/	/	/	-3%	/	2%
Oc1cccc(NC(=S)Nc2ccc(SC(F)F)cc2)c1	1%	-58*	-7	-2%	15%	4%
CCCCn1cc(S(=O)(=O)c2ccc(Cl)cc2)c(=O)c2cc(F)c(N3CCCCC3)cc21	/	/	/	-1%	/	3%
COc1cccc(NC(=O)c2nnn(Cc3ccc(OC)c(Br)c3)c2N)c1	/	/	/	0%	/	-11%
Cc1n[nH]c(C)c1-c1nc2ccccc2[nH]1	0%	-60*	-11	-7%	10%	2%
COc1cc(OC)c(CN2CCC(Cc3ccccc3)CC2)cc1Br	19%	-58*	14	-11%	12µM*	1%
